Results on 24 molecules are retold here after PubChem BioAssay AID624256 (NMMLSC, 2012).

Each structure is given as a SMILES string. The campaign covered roughly 360,000 compounds. About 3,700 (1%) were called active. Roughly 2% stayed inconclusive and do not appear here.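 The calls were made as follows: active = normalized GFP-positive differentiation at or above the plate's own cutoff, the solvent-only control mean plus 3 SD; inconclusive = no clear call, values can overlap the other calls; inactive = the rest.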 For the sample, actives were picked, then their nearest neighbours and some compounds at random.

The assay can be described thus: induction of myeloid progenitor differentiation, primary screen, cell-based, flow cytometry, MLPCN library (AID 624256).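 As to GFP+ MAC1+ double positive: cells exposed to compound for four days before flow analysis.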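 As to normalized GFP-positive differentiation: cells exposed to compound for four days before flow analysis; 0% = DMSO wells and 100% = fulvestrant positive control at 5 µM.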 As to conditions: ER-HoxA9 myeloid progenitors, lysozyme-GFP differentiation, at 10 µM; GFP+ MAC1+ double positive: measured here: differentiation confirmed by MAC1 staining, stronger effect = higher value; normalized GFP-positive differentiation: stronger effect = higher value. (Flow cytometry measures light scatter and fluorescence of single cells or particles in a stream.)
As for `O=C(Cc1ccccc1)Nc1ccc(C(=O)Nc2ccccc2C(=O)O)cc1`, the GFP+ MAC1+ double positive worked out at 1.7% and the call was inactive.
For `O=C(NC1CCCCC1)C(c1cc2ccccc2o1)n1c(=O)c(-c2ccco2)nc2ccccc21` (stereo not drawn), the GFP+ MAC1+ double positive stood at 5.6% and the outcome was inactive.
As to `Cc1ccc(NC(=O)C(C)OC(=O)C2CC3CCCC(C2)C3=O)cc1S(=O)(=O)N1CCOCC1` (stereo not drawn), the GFP+ MAC1+ double positive was 0.8% and the result was inactive.
Turning to `O[C@H]1C[C@H](c2ccc(Cl)cc2)N(Cc2cccs2)C[C@@H]1n1cc(C2CC2)nn1`, the GFP+ MAC1+ double positive came to 3.6% and the normalized GFP-positive differentiation was 19.2% (active).
Turning to `CC(C)OC(=O)C(C#N)c1nc2ccccc2nc1N1CCN(Cc2ccccc2)CC1` (stereo not drawn), the GFP+ MAC1+ double positive amounted to 0.7% and the normalized GFP-positive differentiation is 12.1% (active).
Regarding `CC(C)(C)N1C(=O)c2c(C(=O)OCc3ccccc3)[nH]c(-c3ccccc3)c2C1=O`, the GFP+ MAC1+ double positive was determined as 1.4% and the outcome was inactive.
`CCCCCc1c(Cc2ccccc2)ncn1CCc1ccccc1OC`: the GFP+ MAC1+ double positive was found to be 3.9% and the molecule was classed as inactive.
Turning to `COC(=O)c1ccc2nc(-c3ccc(OC)c(OC)c3)c(Cc3ccccc3)n2c1`, the GFP+ MAC1+ double positive came to 0.7% and the outcome was inactive.
`Cc1ccc(N2C(=O)c3ccccc3C2(O)c2ncc[nH]2)cc1` (stereo not drawn): the GFP+ MAC1+ double positive stood at 1.1% and the outcome was inactive.
The matching figures for `Cc1ccc2cccc([N+](=O)[O-])c2n1`: 0.8% and “inactive”.
Consider `O=C(c1ccc(Oc2ccc(Cl)cc2)c([N+](=O)[O-])c1)N1CCCC1`, for which the GFP+ MAC1+ double positive stood at 0.9% and the result was inactive.
For `O=C(c1ccco1)N1CCN(C(=O)C2CC(c3ccc(F)cc3)=NO2)CC1` (stereo not drawn), the GFP+ MAC1+ double positive came to 12.6% and the normalized GFP-positive differentiation was 34.4% (active).
Turning to `Cc1ccc(NC(=O)[C@H](Cc2ccccc2)NC(=O)CC[C@H]2O[C@@H](n3ccc(=O)[nH]c3=O)[C@H](O)[C@@H]2O)cc1C`, the GFP+ MAC1+ double positive was found to be 0.8% and the result was inactive.
In the case of `OC[C@@H]1CN(Cc2cccs2)C[C@H](n2cnc3c(Nc4ccccc4)ncnc32)O1`, the GFP+ MAC1+ double positive amounted to 1.1% and the call was inactive.
The matching figures for `CCOc1ccc(CCN2C(=S)N([C@@H](CC(C)C)CN3CCC[C@@H]3CN3C(=S)NC[C@@H]3Cc3ccc(O)cc3)C[C@@H]2Cc2ccc(O)cc2)cc1`: 0.7% and “inactive”.
The matching figures for `CC1(C(=O)O)CCCN(C(=O)/C=C/c2ccccc2)C1` (stereo not drawn): 2.1% and “inactive”.
As to `O=C(NCCN1CCOCC1)c1ccccc1N1C(=O)[C@@H]2Cc3c([nH]c4ccccc34)C(c3cccc(Cl)c3)N2C1=O` (stereo partly drawn), the GFP+ MAC1+ double positive stood at 2.3% and the result was inactive.
As for `CC(C)C1Cc2[nH][nH]c(=O)c2C(c2ccc(Cl)cc2)O1` (stereo not drawn), the GFP+ MAC1+ double positive turned out to be 1.1% and the molecule was classed as inactive.
As for `CCC(c1nc2ccccc2[nH]1)n1c(=O)c(-c2cccs2)nc2ccccc21` (stereo not drawn), the GFP+ MAC1+ double positive worked out at 2.5% and the result was inactive.
With `CCCCn1c(N)c(N(CCOC)C(=O)c2cccc(S(=O)(=O)N(C)c3ccccc3)c2)c(=O)[nH]c1=O`, the GFP+ MAC1+ double positive turned out to be 1.3% and the normalized GFP-positive differentiation was 16.7% (active).
For `CC1CCc2sc(C(=O)NCC(c3ccco3)N3CCCCC3)cc2C1` (stereo not drawn), the GFP+ MAC1+ double positive was 0.5% and the molecule was called inactive.
As to `CNC(=S)N/N=C/c1ccc(OCc2ccccc2)c(Br)c1`, the GFP+ MAC1+ double positive is 0.2% and the molecule was classed as inactive.
For `COC(=O)[C@@]12C[C@@H](CC(=O)NCCCCc3ccccc3)C(=O)N(Cc3ccccc3)C1=CCC(C)(C)C2`, the GFP+ MAC1+ double positive was 3.1% and the molecule was classed as inactive.
Take `COC(=O)c1c(-c2ccc(C)cc2)csc1N`: the GFP+ MAC1+ double positive stood at 2% and the result was inactive.
